Test [1] has as its target Lysosomal acid glucosylceramidase (Homo sapiens) (UniProt P04062). As to the kind of experiment: Glucocerebrosidase-p2 (AID 348; in the data active means potency below about 10 µM; further: potency means the concentration at half of the fitted maximal effect). To be noted: purified GBA, blue fluorogenic substrate, 40 min. The method, boiled down: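 Normal human glucocerebrosidase (0.2 nM) with blue fluorogenic substrate (80 uM final) in citrate/phosphate pH 5.9 with 10mM sodium taurocholate, 0.01% tween-20; 40 min RT, NaOH/glycine stop; fluorescence Ex 365/Em 440; AC50 from a titration from 0.6 nM upwards.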

Test [2] addresses Cytochrome P450 1A2 (Homo sapiens) (UniProt P05177). As to the kind of experiment: p450-cyp1a2 (AID 410; calls by dose curve; further: potency means the concentration at half of the fitted maximal effect). As to conditions: recombinant CYP1A2, luciferin-ME demethylation, luminescence; series mostly up to 57 µM. The method, boiled down:
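Read-out is luminescence from luciferin produced by CYP1A2 demethylation of Luciferin-ME (100uM, at Km). Detection reagent stopped the 60 min NADPH-dependent reaction; signals were normalized to 57 uM furafylline.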

Test [3] is described as follows: Stat Signaling Pathway (AID 446; active means well fitted curve in either direction with a large enough effect, not every such curve was filed as active;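 further: ME-180 cervical cancer cells given 40 pM IL-6 alongside compound; SIE-controlled beta-lactamase reporter measured as 460/530 nm FRET emission ratio; on the % scale 0 is the no-effect control and ±100 the full control effect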). As to conditions: ME-180 (cervical carcinoma) SIE beta-lactamase reporter, IL-6 stimulated, 5 h; at 7.69 µM (top of the series) unless noted. The method, boiled down: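 Overnight-plated ME-180 cells bearing a STAT Inducible Element beta-lactamase reporter; 5 h co-exposure to compound and 40 pM IL-6; values normalized to 300 pM IL-6 and 125 nM JAK inhibitor controls.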

Test [4] has as its target Glucocorticoid receptor (Homo sapiens) (UniProt P04150). As to the kind of experiment: GR-GFP Redistribution (AID 450;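 active means compounds whose dose series gives a full or clear partial fitted curve of increased nuclear translocation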; further: potency means the concentration at half of the fitted maximal effect). As to conditions: U2OS GR-GFP nuclear translocation, laser cytometry, 2 h.
Test [5] shares this target. The experiment in a line: GR-EFC Redistribution (AID 451; calls by dose curve; further: potency means the concentration at half of the fitted maximal effect). To be noted: CHO-K1 GR-EFC translocation, beta-gal luminescence, 2 h. The method, boiled down: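 CHO-K1 cells stably expressing nuclear-localized β-gal enzyme acceptor and GR fused C-terminally to the enzyme donor fragment; ligand-driven nuclear translocation restores β-gal by complementation. Compounds titrated up to 46 uM final, 2 h at 37 °C; luminescence read.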

The target of test [6] is Mitogen-activated protein kinase 10 (Mus musculus) (UniProt Q61831). As to the kind of experiment: JNK3 AlphaScreen Assay (AID 530; active means well fitted curve in either direction with a large enough effect, not every such curve was filed as active;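 further: kinase came from lysate of stimulated human HepG2 cells; signal reports phosphorylation of biotinylated GST-cJun 1-79 at Ser73 with 10 µM ATP; on the % scale 0 is the no-effect control and ±100 the full control effect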). As to conditions: JNK3 lysate, c-Jun phosphorylation; series mostly up to 57.1 µM. The method, boiled down:
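Biotinylated GST-cJun(1-79) served as substrate for JNK3 in HepG2 lysates stimulated with IL-1beta and TNF-alpha. ATP was 10 uM final, pH 7.6. Ser73 phosphorylation was quantified by AlphaScreen (680 nm excitation).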

The target in test [7] is Cytochrome P450 2C9 (Homo sapiens) (UniProt P11712). As to the kind of experiment: qHTS Assay for Inhibitors and Substrates of Cytochrome P450 2C9 (AID 883). Further: potency means the concentration at half of the fitted maximal effect; nearly all actives have a fitted effect of over 60% in size. As to conditions: recombinant CYP2C9, luciferin-H luminescence, 60 min; series mostly up to 57.1 µM. The method, boiled down: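 CYP2C9 deoxyluciferin hydroxylation, 37C, 60 min with NADPH regeneration; 10nM enzyme, 100uM Luciferin-H (KM). Glo detection reagent stopped reaction; luminescence normalized to sulphaphenazole (57uM) full inhibition.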

Test [8] deals with Cytochrome P450 3A4 (Homo sapiens) (UniProt P08684). As to the kind of experiment: qHTS Assay for Inhibitors and Substrates of Cytochrome P450 3A4 (AID 884). Further: potency means the concentration at half of the fitted maximal effect; nearly all actives have a fitted effect of over 50% in size. To be noted: recombinant CYP3A4, Luciferin-PPXE luminescence; series mostly up to 57.1 µM. The method, boiled down:
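Luminescent readout of luciferin produced by CYP3A4 (20 nM) dealkylation of Luciferin-PPXE, 25 uM (its KM). NADPH-driven reaction ran 60 min at RT after 10 min compound preincubation; data scaled to 57 uM ketoconazole as 100% inhibition.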
On the technique in general: qHTS replaces the single test concentration by a dilution series.

Test [9] has the same target. As to the kind of experiment: qHTS Assay for Activators of Cytochrome P450 3A4 (AID 885). Further: nearly all actives have a fitted effect of over 65% in size. To be noted: recombinant CYP3A4, Luciferin-PPXE luminescence, 60 min; series mostly up to 57.1 µM. The method, boiled down:
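Using 20nM recombinant human CYP3A4 in potassium phosphate (200mM), substrate Luciferin-PPXE at 25uM, luminescent luciferin detection followed a 60-min RT NADPH reaction; data scaled to 57 uM ketoconazole.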

The target of test [10] is Cytochrome P450 2C19 (Homo sapiens) (UniProt P33261). The experiment in a line: qHTS Assay for Inhibitors and Substrates of Cytochrome P450 2C19 (AID 899). Further: potency means the concentration at half of the fitted maximal effect; nearly all actives have a fitted effect of over 60% in size. As to conditions: recombinant CYP2C19, luciferin-H EGE luminescence; series mostly up to 57.1 µM. The method, boiled down:
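In 50mM KPO4, the reaction held 5nM enzyme and KM-level (10uM) Luciferin-H EGE; it ran 60 min at 37C after NADPH regeneration and a 10 min compound preincubation. Luminescence values were scaled to 57uM ketoconazole as complete inhibition.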

A short description of test [11]: qHTS Assay for Lipid Storage Modulators (AID 1519; calls by dose curve). To be noted: Drosophila S3 cells, BODIPY lipid droplet/cell ratio, laser cytometry, cells loaded with oleic acid; for activity change, negative = inhibition: at 57.5 µM (top of the series). The method, boiled down:
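Cells seeded at 5,000 per well were treated with compounds over a concentration series and loaded with oleic acid (400 uM, as added). Lipid droplet fluorescence (488 nm excitation, 500-530 nm channel) was read by laser-scanning cytometry and normalized to 20 uM Triacsin C.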

For test [12], the target named is Dual specificity protein kinase CLK4 (Homo sapiens) (UniProt Q9HAZ1). As to the kind of experiment: qHTS Assay for Inhibitors of CDC-like Kinase 4 (Kinase-Glo Assay) (AID 1770). Further: potency means the concentration at half of the fitted maximal effect; nearly all actives have a fitted effect of over 65% in size. As to conditions: recombinant Clk4, Kinase-Glo ATP depletion luminescence; series mostly up to 66.7 µM. The method, boiled down: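 Inhibition was judged from remaining ATP, measured by Ultra-Glo luciferase bioluminescence after Clk4 (25 nM) had acted on RS peptide at 1 uM ATP for 4.5 hours, room temperature.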

Test [13] shares this target. As to the kind of experiment: qHTS Assay for Inhibitors of CDC-like Kinase 4 (ADP-Glo Assay) (AID 1771). Further: potency means the concentration at half of the fitted maximal effect; nearly all actives have a fitted effect of over 70% in size. As to conditions: recombinant CLK4, ADP-Glo luminescence; series mostly up to 80 µM. The method, boiled down:
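In this ADP-Glo format, 1 uM ATP and 100 uM RS peptide served as substrates for 25 nM Clk4 in Mg2+/EGTA/DTT/Triton buffer; reactions ran 1 hr at room temperature before luminescent ADP quantification.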

For test [14], the target named is Ubiquitin carboxyl-terminal hydrolase 1 (Homo sapiens) (UniProt O94782). The experiment in a line: Inhibitors of USP1/UAF1: Pilot qHTS (AID 504865).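 Further: rhodamine fluorescence freed from ubiquitin-rhodamine substrate followed over time; top concentration of the series differs between compounds; on the % scale 0 is the no-effect control and ±100 the full control effect; nearly all actives have a fitted effect of over 35% in size.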 As to conditions: purified USP1/UAF1, Ub-rhodamine cleavage fluorescence; series mostly up to 54.9 µM. The method, boiled down:
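Kinetic fluorescence assay: 1nM USP1/UAF1, 15 min compound preincubation, then 150nM Ub-Rho; 480/540 nm.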

Test [15] is described as follows: Primary qHTS for small molecule stabilizers of the endoplasmic reticulum resident proteome: Secreted ER Calcium Modulated Protein (SERCaMP) assay (AID 1508630). Further: on the % scale 0 is the no-effect control and ±100 the full control effect. To be noted: SH-SY5Y GLuc-SERCaMP (Gaussia luciferase released on ER calcium loss) secretion, thapsigargin, luminescence; series mostly up to 38.4 µM. The method, boiled down:
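The SH-SY5Y reporter protocol was run at 3 concentrations up to 38.3 uM (primary) or 11 concentrations (follow-up): 16 h compound, 100 nM thapsigargin for 4 h, then extracellular luciferase luminescence.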

A short description of test [16]: NFAT Signaling Pathway (AID 444; active means well fitted curve in either direction with a large enough effect, not every such curve was filed as active;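 further: carbachol stimulus at about its EC50 of 1 µM final; on the % scale 0 is the no-effect control and ±100 the full control effect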). As to conditions: Jurkat NFAT-bla M1, carbachol, beta-lactamase ratio, 5 h; at 7.69 µM (top of the series) unless noted. The method, boiled down:
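Jurkat cells carrying an NFAT-driven β-lactamase reporter and co-transfected muscarinic M1 receptor were treated with compound plus carbachol (1 uM final, an EC50 level) for 5 h at 37 °C. CCF4 loading followed for 1 h at RT; 460/530 nm ratio gave %activity.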

Where [17] appears, read: measured here: cell count channel max response.
Setting [18] is: measured here: lipid channel max response.

The structures appear in SMILES notation. Inconclusive results are not listed. Active and inactive are the calls of the source. Unless noted, the call rests on the fitted dose curve; in most records, active means well fitted curve in the direction sought with a large enough effect; inconclusive means small, poorly fitted or top-dose-only effect, or another doubt; inactive means no such curve, though single readings can be large; an effect the other way counts as inactive or inconclusive.

Ubiquitin carboxyl-terminal hydrolase 1 (Homo sapiens), sequence (O94782 whole entry, looked up): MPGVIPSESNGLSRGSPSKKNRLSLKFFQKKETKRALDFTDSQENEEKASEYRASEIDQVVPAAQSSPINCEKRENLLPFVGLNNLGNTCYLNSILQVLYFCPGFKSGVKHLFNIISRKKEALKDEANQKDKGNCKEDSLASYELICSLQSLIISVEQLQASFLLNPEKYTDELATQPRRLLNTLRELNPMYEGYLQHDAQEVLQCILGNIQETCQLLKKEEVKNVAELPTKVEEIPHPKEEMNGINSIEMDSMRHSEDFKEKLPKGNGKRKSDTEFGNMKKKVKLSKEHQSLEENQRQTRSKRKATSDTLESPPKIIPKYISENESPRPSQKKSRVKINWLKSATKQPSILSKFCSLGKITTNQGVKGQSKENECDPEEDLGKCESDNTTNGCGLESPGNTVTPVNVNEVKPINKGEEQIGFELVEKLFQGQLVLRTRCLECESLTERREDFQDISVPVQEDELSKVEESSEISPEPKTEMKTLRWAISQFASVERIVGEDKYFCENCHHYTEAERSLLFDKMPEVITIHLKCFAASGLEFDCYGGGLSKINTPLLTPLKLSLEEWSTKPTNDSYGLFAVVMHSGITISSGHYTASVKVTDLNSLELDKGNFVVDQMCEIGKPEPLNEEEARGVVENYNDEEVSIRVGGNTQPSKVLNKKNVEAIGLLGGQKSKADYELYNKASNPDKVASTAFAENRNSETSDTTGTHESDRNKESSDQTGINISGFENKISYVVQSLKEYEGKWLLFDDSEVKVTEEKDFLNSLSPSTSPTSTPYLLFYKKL
Dual specificity protein kinase CLK4 (Homo sapiens), sequence (Q9HAZ1 whole entry, looked up): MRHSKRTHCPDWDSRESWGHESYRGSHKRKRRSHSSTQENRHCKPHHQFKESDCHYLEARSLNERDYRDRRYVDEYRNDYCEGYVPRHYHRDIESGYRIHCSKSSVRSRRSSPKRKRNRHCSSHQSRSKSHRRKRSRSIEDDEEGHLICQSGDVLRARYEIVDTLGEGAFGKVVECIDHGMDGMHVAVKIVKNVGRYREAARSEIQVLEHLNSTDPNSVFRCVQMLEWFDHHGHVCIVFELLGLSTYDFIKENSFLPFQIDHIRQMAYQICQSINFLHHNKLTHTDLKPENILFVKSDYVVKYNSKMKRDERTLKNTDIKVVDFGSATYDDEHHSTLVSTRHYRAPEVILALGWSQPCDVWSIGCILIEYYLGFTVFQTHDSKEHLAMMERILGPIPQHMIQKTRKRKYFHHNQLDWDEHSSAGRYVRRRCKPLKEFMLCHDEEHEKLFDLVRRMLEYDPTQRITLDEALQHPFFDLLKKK
Cytochrome P450 3A4 (Homo sapiens), sequence (P08684 whole entry, looked up): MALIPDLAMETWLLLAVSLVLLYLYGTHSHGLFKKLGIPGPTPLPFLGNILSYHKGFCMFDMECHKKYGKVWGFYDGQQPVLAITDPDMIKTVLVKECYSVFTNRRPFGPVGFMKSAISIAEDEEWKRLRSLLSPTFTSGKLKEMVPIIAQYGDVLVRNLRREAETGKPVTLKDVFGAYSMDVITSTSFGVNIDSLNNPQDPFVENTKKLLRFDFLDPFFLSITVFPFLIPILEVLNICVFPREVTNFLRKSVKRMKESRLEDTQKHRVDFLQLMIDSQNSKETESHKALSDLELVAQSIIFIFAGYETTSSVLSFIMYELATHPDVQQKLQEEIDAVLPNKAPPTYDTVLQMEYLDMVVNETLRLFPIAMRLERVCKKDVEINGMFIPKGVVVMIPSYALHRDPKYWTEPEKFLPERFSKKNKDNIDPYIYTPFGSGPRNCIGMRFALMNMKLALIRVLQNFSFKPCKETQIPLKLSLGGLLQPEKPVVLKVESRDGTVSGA
Glucocorticoid receptor (Homo sapiens), sequence (P04150 whole entry, looked up, the tested form may be a part): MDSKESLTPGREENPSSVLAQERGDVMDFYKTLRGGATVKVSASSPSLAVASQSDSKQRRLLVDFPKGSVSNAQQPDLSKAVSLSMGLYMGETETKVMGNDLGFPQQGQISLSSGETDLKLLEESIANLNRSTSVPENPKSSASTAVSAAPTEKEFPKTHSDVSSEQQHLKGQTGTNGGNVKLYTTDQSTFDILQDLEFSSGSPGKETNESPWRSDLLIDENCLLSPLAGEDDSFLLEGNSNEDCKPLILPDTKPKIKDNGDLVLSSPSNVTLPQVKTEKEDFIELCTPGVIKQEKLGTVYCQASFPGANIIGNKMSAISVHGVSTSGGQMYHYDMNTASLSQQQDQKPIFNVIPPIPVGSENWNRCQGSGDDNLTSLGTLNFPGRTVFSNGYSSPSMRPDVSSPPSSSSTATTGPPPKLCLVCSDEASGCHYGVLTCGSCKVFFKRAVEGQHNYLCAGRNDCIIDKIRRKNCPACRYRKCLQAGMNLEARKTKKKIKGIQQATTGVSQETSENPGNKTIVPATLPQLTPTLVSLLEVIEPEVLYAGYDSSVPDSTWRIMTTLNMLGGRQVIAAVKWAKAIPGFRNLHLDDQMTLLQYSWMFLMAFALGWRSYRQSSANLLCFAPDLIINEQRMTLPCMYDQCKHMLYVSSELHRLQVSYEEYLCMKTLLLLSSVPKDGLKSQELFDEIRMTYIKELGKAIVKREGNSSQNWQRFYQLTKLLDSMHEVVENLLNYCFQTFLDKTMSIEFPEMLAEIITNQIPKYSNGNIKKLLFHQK
Cytochrome P450 1A2 (Homo sapiens), sequence (P05177 whole entry, looked up): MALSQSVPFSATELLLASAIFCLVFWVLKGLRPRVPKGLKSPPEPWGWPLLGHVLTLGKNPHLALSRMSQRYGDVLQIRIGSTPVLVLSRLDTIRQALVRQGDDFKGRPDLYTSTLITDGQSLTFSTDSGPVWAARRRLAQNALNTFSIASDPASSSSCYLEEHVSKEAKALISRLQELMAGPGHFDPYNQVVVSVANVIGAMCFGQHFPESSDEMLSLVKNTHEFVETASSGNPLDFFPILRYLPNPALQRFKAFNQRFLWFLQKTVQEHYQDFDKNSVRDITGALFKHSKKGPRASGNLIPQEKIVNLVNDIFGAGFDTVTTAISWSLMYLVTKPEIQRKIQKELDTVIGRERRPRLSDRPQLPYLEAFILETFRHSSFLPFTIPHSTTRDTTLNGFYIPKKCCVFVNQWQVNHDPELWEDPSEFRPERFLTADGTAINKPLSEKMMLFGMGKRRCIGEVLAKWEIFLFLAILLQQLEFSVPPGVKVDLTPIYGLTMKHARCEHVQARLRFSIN
Lysosomal acid glucosylceramidase (Homo sapiens), sequence (P04062 whole entry, looked up): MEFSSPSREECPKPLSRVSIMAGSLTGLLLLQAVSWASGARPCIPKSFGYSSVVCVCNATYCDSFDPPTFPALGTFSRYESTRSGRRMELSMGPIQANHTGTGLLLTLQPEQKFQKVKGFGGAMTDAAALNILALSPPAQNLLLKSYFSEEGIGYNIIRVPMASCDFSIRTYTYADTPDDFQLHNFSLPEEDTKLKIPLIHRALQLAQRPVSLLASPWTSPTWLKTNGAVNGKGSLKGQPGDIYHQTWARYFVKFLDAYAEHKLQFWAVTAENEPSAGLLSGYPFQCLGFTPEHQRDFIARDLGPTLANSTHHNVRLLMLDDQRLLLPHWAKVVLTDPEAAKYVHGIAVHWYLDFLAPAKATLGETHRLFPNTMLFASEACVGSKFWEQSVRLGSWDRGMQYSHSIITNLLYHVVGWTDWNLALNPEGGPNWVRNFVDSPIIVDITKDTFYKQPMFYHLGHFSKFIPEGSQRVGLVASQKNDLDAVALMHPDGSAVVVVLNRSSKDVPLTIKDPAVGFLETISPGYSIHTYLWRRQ
Cytochrome P450 2C19 (Homo sapiens), sequence (P33261 whole entry, looked up): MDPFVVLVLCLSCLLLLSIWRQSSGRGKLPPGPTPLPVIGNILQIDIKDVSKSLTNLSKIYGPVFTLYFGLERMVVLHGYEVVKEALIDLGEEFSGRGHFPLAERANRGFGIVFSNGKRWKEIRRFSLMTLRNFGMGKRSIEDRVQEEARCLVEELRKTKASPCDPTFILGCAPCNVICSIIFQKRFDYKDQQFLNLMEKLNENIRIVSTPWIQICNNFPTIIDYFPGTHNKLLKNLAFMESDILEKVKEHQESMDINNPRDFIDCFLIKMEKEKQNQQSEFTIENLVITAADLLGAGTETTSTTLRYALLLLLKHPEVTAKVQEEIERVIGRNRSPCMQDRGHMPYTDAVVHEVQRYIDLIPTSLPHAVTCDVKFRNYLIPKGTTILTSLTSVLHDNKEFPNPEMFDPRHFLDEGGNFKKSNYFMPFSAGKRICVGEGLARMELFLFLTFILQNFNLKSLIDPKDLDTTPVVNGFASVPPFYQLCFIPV
Cytochrome P450 2C9 (Homo sapiens), sequence (P11712 whole entry, looked up): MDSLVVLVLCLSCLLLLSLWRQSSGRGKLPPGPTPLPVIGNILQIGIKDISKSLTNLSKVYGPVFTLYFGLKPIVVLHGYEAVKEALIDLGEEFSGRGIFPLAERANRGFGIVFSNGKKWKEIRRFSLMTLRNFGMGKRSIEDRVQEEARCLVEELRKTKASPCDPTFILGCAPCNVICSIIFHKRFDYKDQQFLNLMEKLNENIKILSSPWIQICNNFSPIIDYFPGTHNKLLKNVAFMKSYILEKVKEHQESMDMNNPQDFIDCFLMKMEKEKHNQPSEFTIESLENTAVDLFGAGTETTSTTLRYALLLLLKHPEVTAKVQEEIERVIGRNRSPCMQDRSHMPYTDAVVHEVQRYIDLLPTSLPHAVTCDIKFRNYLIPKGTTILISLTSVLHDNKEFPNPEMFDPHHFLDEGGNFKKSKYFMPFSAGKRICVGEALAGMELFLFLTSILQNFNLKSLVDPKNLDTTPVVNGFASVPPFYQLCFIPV

In the case of `COc1ccc(CNc2ncnc3ccc(-c4cccc(NS(C)(=O)=O)c4)cc23)c(OC)c1`, the Potency was > 11.4 µM (inactive) in [1]; 7.94 µM (active) in [2]; > 46 µM (inactive) in test [4]; > 46 µM (inactive) in test [5]; 0.501 µM (active) in [7]; 2 µM (active) in test [8]. Also, the Potency is 2.51 µM (active) in test [10], 11.2 µM (active) in [12] and 25.1 µM (active) in test [13]. Also, the activity, negative = inhibition in test [3] was -11.9% (inactive). Besides, the outcome in [6] was inactive. The Potency entry in test [9], in test [14] and in test [15] was “inactive” in each case. In addition, the activity change, negative = inhibition in test [11] was -4.77% (inactive). Moreover, the max response is -8.13% in [11] (setting [17]) and -11.3% in test [11] (setting [18]).
`COc1cccc(Nc2ncc3ncc(=O)n(CCc4ccccc4)c3n2)c1`: the activity change, negative = inhibition was 4.6% (inactive) in test [16] and -5.96% (inactive) in test [11]. Further, the activity, negative = inhibition in test [3] was -3.68% (inactive). Also, the Potency is > 9.22 µM (inactive) in [4], > 46 µM (inactive) in test [5], 0.1 µM (active) in [12] and 0.282 µM (active) in [13]. Moreover, the compound was called inactive in test [6]. The max response is -10.9% in test [11] (setting [17]) and -19.1% in test [11] (setting [18]). Also, the Potency entry in [14] and in test [15] was “inactive” each time.
As for `COc1ccc(CNc2ncnc3ccc(-c4cccnc4)cc23)c(OC)c1`, the Potency in test [1] is > 11.4 µM (inactive); in test [2] it was 0.398 µM (active); in test [4], > 46 µM (inactive); in [5] it was > 46 µM (inactive); in test [8], 1.26 µM (active); in test [12], 14.1 µM (active). Further, the Potency in test [13] was 14.1 µM (active). For the same compound, the activity change, negative = inhibition in [16] is 29.9% (inactive); in test [11] it was -5.09% (inactive). For the same compound, in test [3], the activity, negative = inhibition was 2.05% (inactive). The compound was classed as inactive in test [6]. Also, the Potency result in [9], in test [14] and in test [15] was “inactive” in each case. The results for the max response in test [11] (setting [17]) and in test [11] (setting [18]) were -15.1% and -21.1%, respectively.

These data come from PubChem BioAssay (NCATS).
